Source: PubChem BioAssay (Tox21)
Records with an inconclusive call do not appear. Active and inactive are the calls of the source. Unless noted, calls follow the shape of the dose curve; as a rule, active = well fitted curve in the direction sought with a large enough effect in the repeat runs; inconclusive = weak or mixed curves; inactive = no such curve, though single readings can be large; an effect the other way counts as inactive or inconclusive.

Legend:
[1] = qHTS assay to identify aromatase inhibitors - cell viability counter screen (AID 743084);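 also: cells stimulated with testosterone during compound exposure; nearly all actives have a fitted effect of over 55% in size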; also: potency is read from the fitted curve at half-maximal effect
[2] = target: Aryl hydrocarbon receptor (Homo sapiens) (UniProt P35869); assay: qHTS assay to identify small molecule that activate the aryl hydrocarbon receptor (AhR) signaling pathway (AID 743085); also: nearly all actives have a fitted effect of over 15% in size; also: potency is read from the fitted curve at half-maximal effect;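 as to activation: HG2L7.5c1 human HepG2 liver cells with stably integrated DRE-driven firefly reporter; series mostly up to about 70 µM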
Aryl hydrocarbon receptor (Homo sapiens), sequence (P35869 whole entry, looked up): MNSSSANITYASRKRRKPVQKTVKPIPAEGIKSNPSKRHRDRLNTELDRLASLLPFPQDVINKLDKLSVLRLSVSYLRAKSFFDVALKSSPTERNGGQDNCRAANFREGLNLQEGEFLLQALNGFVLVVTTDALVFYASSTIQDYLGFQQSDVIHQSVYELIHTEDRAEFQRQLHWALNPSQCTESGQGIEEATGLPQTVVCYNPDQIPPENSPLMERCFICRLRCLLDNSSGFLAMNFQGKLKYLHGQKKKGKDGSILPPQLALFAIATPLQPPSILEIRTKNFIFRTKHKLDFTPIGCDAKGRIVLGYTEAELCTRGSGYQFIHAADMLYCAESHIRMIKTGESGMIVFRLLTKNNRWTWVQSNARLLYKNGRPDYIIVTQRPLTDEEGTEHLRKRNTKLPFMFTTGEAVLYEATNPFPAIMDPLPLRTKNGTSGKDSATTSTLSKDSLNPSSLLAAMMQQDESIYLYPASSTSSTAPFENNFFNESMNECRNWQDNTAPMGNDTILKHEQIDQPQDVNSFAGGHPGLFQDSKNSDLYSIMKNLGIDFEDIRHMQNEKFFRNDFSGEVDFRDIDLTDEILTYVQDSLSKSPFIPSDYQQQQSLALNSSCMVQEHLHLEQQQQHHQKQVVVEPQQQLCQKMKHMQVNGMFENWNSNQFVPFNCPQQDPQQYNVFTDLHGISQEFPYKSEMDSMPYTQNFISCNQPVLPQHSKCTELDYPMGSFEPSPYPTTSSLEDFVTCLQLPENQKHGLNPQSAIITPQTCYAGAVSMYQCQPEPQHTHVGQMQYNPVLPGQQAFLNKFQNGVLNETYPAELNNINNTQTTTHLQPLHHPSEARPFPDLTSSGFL
Summary of the method: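 Steps: seed HepG2-AhR-luc cells; allow 5 h at 37C; pin-transfer test compound or vehicle; incubate 24 h at 37C; add viability dye (30 min, 37C) and read fluorescence; add luciferase substrate (30 min, RT) and read luminescence.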

[3] = qHTS assay to identify small molecule that activate the aryl hydrocarbon receptor (AhR) signaling pathway - cell viability counter screen (AID 743086);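 also: HepG2 liver cells carrying the AhR DRE luciferase reporter; series mostly up to about 70 µM; nearly all actives have a fitted effect of over 45% in size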
Summary of the method: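 HepG2-AhR-luc (HG2L7.5c1) cells, 4000/well, were preincubated 5 h at 37C, exposed to compound in qHTS format for 24 hr at 37C, then given CellTiter-Fluor for 30 min; viability was read as fluorescence in the reporter wells.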

[4] = qHTS assay for small molecule agonists of the antioxidant response element (ARE) signaling pathway (AID 743202; active = well fitted activation curve with a large enough effect in the signal ratio in the repeat runs, not every such curve was filed as active; the % refers to the signal ratio; also: potency is read from the fitted curve at half-maximal effect)
Summary of the method: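 Read-out: LiveBLAzer B/G FRET substrate fluorescence after 2 h at room temperature, following 16 h compound treatment at 37 C of HepG2 cells carrying an ARE-driven beta-lactamase reporter.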

[5] = qHTS assay for small molecule agonists of the antioxidant response element (ARE) signaling pathway - cell viability counter screen (AID 743203; calls by dose curve; also: nearly all actives have a fitted effect of over 55% in size)
Summary of the method: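 Following 16 hrs of compound treatment at 37C, HepG2 cells with an ARE-controlled beta-lactamase gene were lysed with CellTiter-Glo. Luminescence was read after 30 min at room temperature.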

[6] = qHTS assay for small molecule activators of the heat shock response signaling pathway - cell viability counter screen (AID 743209); also: nearly all actives have a fitted effect of over 50% in size
Summary of the method: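 Readout: CellTiter-Glo luminescence, 30 min at room temperature. System: HSE-bla HeLa cells, 1500/well, plated overnight. Treatment: compounds in DMSO, 5 h at 37 C.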

[7] = qHTS assay to identify small molecule agonists of the peroxisome proliferator-activated receptor delta (PPARd) signaling pathway - cell viability counter screen (AID 743211); also: nearly all actives have a fitted effect of over 55% in size; also: potency is read from the fitted curve at half-maximal effect
Summary of the method: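 Viability of GeneBLAzer PPARd UAS-bla HEK293H cells was assessed after 17 h compound incubation at 37C, using CellTiter-Glo reagent added after the reporter read and luminescence recorded 30 min later.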

[8] = target: Peroxisome proliferator-activated receptor gamma (Homo sapiens) (UniProt P37231); assay: qHTS assay to identify small molecule agonists of the peroxisome proliferator-activated receptor gamma (PPARg) signaling pathway (AID 743094; active = well fitted activation curve with a large enough effect in the signal ratio in the repeat runs, not every such curve was filed as active; the % refers to the signal ratio)
Peroxisome proliferator-activated receptor gamma (Homo sapiens), sequence (P37231 whole entry, looked up): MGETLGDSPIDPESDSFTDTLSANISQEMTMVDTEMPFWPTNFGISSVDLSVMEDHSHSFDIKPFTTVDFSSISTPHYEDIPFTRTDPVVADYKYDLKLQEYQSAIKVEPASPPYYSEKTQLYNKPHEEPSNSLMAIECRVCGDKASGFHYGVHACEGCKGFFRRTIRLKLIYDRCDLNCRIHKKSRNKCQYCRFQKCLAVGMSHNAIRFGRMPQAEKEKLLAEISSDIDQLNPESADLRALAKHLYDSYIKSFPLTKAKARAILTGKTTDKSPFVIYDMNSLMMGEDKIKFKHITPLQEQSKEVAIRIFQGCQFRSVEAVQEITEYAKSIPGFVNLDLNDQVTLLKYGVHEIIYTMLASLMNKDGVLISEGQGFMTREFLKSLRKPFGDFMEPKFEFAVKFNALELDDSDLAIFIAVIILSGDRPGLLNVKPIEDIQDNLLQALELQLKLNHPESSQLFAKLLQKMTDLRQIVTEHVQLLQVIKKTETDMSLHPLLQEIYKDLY
Summary of the method: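 Compounds dissolved in DMSO were added to PPARg UAS-bla HEK293H cells for 17 h at 37C, and reporter expression was quantified by fluorescence intensity after 1 h with LiveBLAzer B/G FRET substrate.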

[9] = target: Peroxisome proliferator-activated receptor gamma (Homo sapiens) (UniProt P37231); assay: qHTS assay to identify small molecule antagonists of the peroxisome proliferator-activated receptor gamma (PPARg) signaling pathway (AID 743191; calls by dose curve; also: nearly all actives have a fitted effect of over 30% in size; also: potency is read from the fitted curve at half-maximal effect)
Summary of the method: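 GeneBLAzer PPARg UAS-bla HEK293H cells carrying a UAS-driven beta-lactamase reporter were plated at 3000 cells/well, preincubated 5 h at 37C, then given compound for 17 h at 37C; LiveBLAzer B/G FRET substrate was read after 1 h at room temperature.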

[10] = qHTS assay to identify small molecule antagonists of the peroxisome proliferator-activated receptor gamma (PPARg) signaling pathway - cell viability counter screen (AID 743194); conditions: Potency: co-treated with 50 nM rosiglitazone; also: nearly all actives have a fitted effect of over 55% in size
Summary of the method: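 PPARg-UAS-bla HEK293H cells were plated, rested 5 h at 37 C, then treated with compounds plus rosiglitazone (50 nM final) for 17 h at 37 C; viability was then read by CellTiter-Glo luminescence after 30 min at room temperature.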

[11] = qHTS assay for small molecule activators of the heat shock response signaling pathway (AID 743210; active = well fitted activation curve with a large enough effect in the signal ratio in the repeat runs, with a control signal flat, not every such curve was filed as active; the % refers to the signal ratio; also: series mostly up to about 63 µM)
Summary of the method: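 HSE-bla HeLa cells (beta-lactamase reporter under heat shock response elements) were exposed to compounds for 5 h at 37 C, then loaded with LiveBLAzer B/G FRET substrate for 2.5 h at room temperature before fluorescence reading.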

[12] = target: Peroxisome proliferator-activated receptor delta (Homo sapiens) (UniProt Q03181); assay: qHTS assay to identify small molecule agonists of the peroxisome proliferator-activated receptor delta (PPARd) signaling pathway (AID 743212; calls by dose curve)
Peroxisome proliferator-activated receptor delta (Homo sapiens), sequence (Q03181 whole entry, looked up): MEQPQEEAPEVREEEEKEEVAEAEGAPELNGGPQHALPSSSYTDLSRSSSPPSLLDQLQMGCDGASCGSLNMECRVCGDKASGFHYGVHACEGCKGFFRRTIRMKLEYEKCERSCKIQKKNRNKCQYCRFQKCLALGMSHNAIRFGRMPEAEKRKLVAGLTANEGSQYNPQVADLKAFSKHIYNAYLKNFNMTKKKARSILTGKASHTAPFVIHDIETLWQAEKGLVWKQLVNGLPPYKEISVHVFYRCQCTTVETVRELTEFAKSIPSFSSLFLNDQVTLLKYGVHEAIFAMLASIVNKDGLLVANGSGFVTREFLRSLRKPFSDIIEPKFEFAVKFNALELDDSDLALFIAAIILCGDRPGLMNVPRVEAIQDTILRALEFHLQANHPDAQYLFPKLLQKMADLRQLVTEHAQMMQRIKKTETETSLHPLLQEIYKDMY
Summary of the method: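 GeneBLAzer PPARd UAS-bla HEK293H cells (beta-lactamase reporter under UAS control), plated and rested 5 h at 37 C, then exposed to compounds in DMSO at 37 C; LiveBLAzer B/G FRET substrate added, 2 h room temperature, fluorescence read.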

[13] = target: Bile acid receptor (Homo sapiens) (UniProt Q96RI1); assay: qHTS assay to identify small molecule antagonists of the farnesoid-X-receptor (FXR) signaling pathway (AID 743217; active = well fitted inhibition curve with a large enough effect in the signal ratio in the repeat runs, not every such curve was filed as active; the % refers to the signal ratio)
Bile acid receptor (Homo sapiens), sequence (Q96RI1 whole entry, looked up): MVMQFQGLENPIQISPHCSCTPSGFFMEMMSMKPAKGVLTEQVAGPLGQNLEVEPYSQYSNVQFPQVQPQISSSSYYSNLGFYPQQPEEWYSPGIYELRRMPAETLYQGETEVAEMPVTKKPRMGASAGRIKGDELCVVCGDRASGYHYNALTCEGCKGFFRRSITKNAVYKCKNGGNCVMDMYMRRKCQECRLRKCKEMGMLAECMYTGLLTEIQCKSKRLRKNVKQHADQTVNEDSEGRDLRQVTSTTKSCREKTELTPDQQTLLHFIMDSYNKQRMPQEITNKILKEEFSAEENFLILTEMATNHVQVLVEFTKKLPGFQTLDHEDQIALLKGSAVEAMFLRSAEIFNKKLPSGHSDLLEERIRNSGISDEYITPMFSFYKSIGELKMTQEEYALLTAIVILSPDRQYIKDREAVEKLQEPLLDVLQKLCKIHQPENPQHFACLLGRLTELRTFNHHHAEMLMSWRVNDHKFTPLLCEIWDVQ
Summary of the method: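 GeneBLAzer FXR-UAS-bla HEK 293T, CDCA-stimulated (50 uM final). Compound treatment 16 h, 37 °C. Detection: beta-lactamase cleavage of B/G FRET substrate, fluorescence.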

[14] = qHTS assay to identify small molecule agonists of the farnesoid-X-receptor (FXR) signaling pathway - cell viability counter screen (AID 743218); also: nearly all actives have a fitted effect of over 45% in size
Summary of the method: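 Parallel cytotoxicity test: compound-treated (16 h, 37 C) HEK 293T FXR-bla reporter cells were lysed with CellTiter-Glo and luminescence recorded.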

[15] = target: Bile acid receptor (Homo sapiens) (UniProt Q96RI1); assay: qHTS assay to identify small molecule agonists of the farnesoid-X-receptor (FXR) signaling pathway (AID 743220; active = well fitted activation curve with a large enough effect in the signal ratio in the repeat runs, not every such curve was filed as active; the % refers to the signal ratio)
Summary of the method: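 Beta-lactamase reporter under UAS control in GeneBLAzer FXR HEK 293T cells (5000/well) measured with LiveBLAzer FRET substrate after 2 h at room temperature. Compound exposure lasted 16 h at 37C.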

[16] = qHTS assay to identify small molecule antagonists of the farnesoid-X-receptor (FXR) signaling pathway - cell viability counter screen (AID 743221; active = well fitted cell-killing curve with a large enough effect in the repeat runs, not every such curve was filed as active; also: nearly all actives have a fitted effect of over 50% in size)
Summary of the method: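 Quantitative HTS of the Tox21 10K library run in parallel with the beta-lactamase reporter read. HEK 293T cells carrying a UAS-driven bla reporter got compound and 50 uM CDCA (final) for 16 h; ATP-based luminescence followed.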

[17] = target: Vitamin D3 receptor (Homo sapiens) (UniProt P11473); assay: qHTS assay to identify small molecule agonists of the vitamin D receptor (VDR) signaling pathway (AID 743222; calls by dose curve)
Vitamin D3 receptor (Homo sapiens), sequence (P11473 whole entry, looked up): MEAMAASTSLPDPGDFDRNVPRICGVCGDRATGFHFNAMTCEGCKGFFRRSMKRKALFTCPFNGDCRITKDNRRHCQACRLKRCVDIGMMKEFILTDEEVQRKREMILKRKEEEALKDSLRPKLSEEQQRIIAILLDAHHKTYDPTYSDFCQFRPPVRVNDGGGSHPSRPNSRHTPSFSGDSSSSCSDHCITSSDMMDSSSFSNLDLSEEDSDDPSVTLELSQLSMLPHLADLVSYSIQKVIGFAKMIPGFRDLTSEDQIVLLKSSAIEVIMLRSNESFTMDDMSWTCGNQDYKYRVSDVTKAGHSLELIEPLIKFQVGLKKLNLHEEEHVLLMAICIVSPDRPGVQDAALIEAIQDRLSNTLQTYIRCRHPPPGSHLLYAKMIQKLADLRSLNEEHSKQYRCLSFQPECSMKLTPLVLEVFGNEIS
Summary of the method: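 In VDR-bla cells, compound-induced beta-lactamase expression is quantified by FRET substrate fluorescence. Treatment lasts 16 h at 37C; substrate develops 2 h at room temperature.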

[18] = target: Vitamin D3 receptor (Homo sapiens) (UniProt P11473); assay: qHTS assay to identify small molecule antagonists of the vitamin D receptor (VDR) signaling pathway (AID 743223; active = well fitted inhibition curve with a large enough effect in the signal ratio in the repeat runs, not every such curve was filed as active; the % refers to the signal ratio)
Summary of the method: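 Fluorescence from LiveBLAzer B/G FRET substrate, read after 2 h at room temperature, reflects beta-lactamase reporter activity in VDR-bla cells treated 16 h at 37C with compounds and agonist 1alpha,25-dihydroxyvitamin D3 (3 nM final).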

[19] = qHTS assay to identify small molecule antagonists of the peroxisome proliferator-activated receptor delta (PPARd) signaling pathway - cell viability counter screen (AID 743213); also: nearly all actives have a fitted effect of over 50% in size
Summary of the method: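 Viability counter-screen, qHTS format: PPARd-bla HEK293H, L165041 300 nM final, 17 h compound exposure at 37 C, CellTiter-Glo luminescence after 30 min RT.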

[20] = target: Peroxisome proliferator-activated receptor delta (Homo sapiens) (UniProt Q03181); assay: qHTS assay to identify small molecule antagonists of the peroxisome proliferator-activated receptor delta (PPARd) signaling pathway (AID 743215; active = well fitted inhibition curve with a large enough effect in the signal ratio in the repeat runs, not every such curve was filed as active; the % refers to the signal ratio;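 also: cells stimulated with agonist L165041 at 300 nM final during compound exposure; series mostly up to about 62 µM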)
Summary of the method: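 HEK293H UAS-bla, PPARd; agonist L165041 300 nM final with cpd in DMSO; 37 C 17 h; FRET substrate, RT 2 h; fluorescence intensity.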

Measured: Potency

CC1=C(C(=O)Nc2ccccc2)S(=O)(=O)CCO1
inactive: [2] | [3] | [5] | [6]
active: [1] 30.6 µM | [4] 1.93 µM | [7] 54.9 µM

CCCCOC(=O)c1ccccc1C(=O)O
not listed: [2] | [16] | [17] | [18] | [19] | [20]
inactive: all other assays above

Cc1ncc2n1-c1ccc(Cl)cc1C(c1ccccc1F)=NC2
not listed: [2] | [4] | [8] | [12] | [13] | [15] | [19] | [20]
inactive: all other assays above

CC1=NNC(=O)N(/N=C/c2cccnc2)C1
not listed: [2] | [9] | [13] | [14] | [15]
inactive: all other assays above

Cc1coc2c1CCC(C)C2 (stereo not given)
inactive: [1] | [3] | [10] | [6] | [11] | [7] | [19] | [20] | [14] | [16] | [17]

BrCCCCCCBr
not listed: [2] | [4] | [13] | [15] | [18] | [20]
inactive: all other assays above

CCOP(=S)(OCC)Oc1cc(-c2ccccc2)on1
not listed: [2] | [8] | [10] | [15] | [16] | [18] | [20]
inactive: all other assays above

CN1CCC(O)(c2ccc(F)cc2)C(C(=O)c2ccc(F)cc2)C1 (stereo not given)
not listed: [2] | [4] | [6] | [11] | [12] | [13] | [15] | [18]
inactive: all other assays above

CCCCOP(=O)(O)OCCCC
not listed: [2] | [9] | [17] | [18]
inactive: all other assays above

CCCSP(=O)(OCC)Oc1ccc(Br)cc1Cl (stereo not given)
not listed: [2] | [4] | [8] | [9] | [10] | [13] | [14] | [19]
inactive: all other assays above

CCOC(=O)C(c1c(O)c2ccccc2oc1=O)c1c(O)c2ccccc2oc1=O
inactive: [10] | [5] | [6] | [11] | [7] | [12] | [19] | [20] | [14] | [16]
active: [9] 7.5 µM

COc1cccc(C(=O)NN(C(=O)c2cc(C)cc(C)c2)C(C)(C)C)c1C
inactive: [9] | [10] | [5] | [6] | [11] | [7] | [12] | [20] | [16] | [17] | [18]

CCOP(=S)(Oc1cnc(C(C)(C)C)nc1)OC(C)C (stereo not given)
inactive: [3] | [9] | [5] | [6] | [20] | [14] | [16] | [17] | [18]
active: [2] 54.5 µM

CCC#N
not listed: [1] | [2] | [8] | [9] | [17] | [20]
inactive: all other assays above

c1ccc(N2CCNCC2)cc1
not listed: [1] | [2] | [3] | [8] | [9] | [11] | [12] | [20]
inactive: all other assays above

O=C1CN2CCOC2(c2ccccc2Cl)c2cc(Cl)ccc2N1 (stereo not given)
inactive: [10] | [5] | [6] | [11] | [19] | [20] | [14] | [15] | [17] | [18]

Fc1cc(Br)ccc1CBr
not listed: [1] | [2] | [3] | [8] | [12] | [14]
inactive: all other assays above

CC1=C(C(=O)O)N2C(=O)[C@@H](N)[C@H]2SC1
not listed: [1] | [2] | [3] | [8] | [13] | [15] | [17] | [19]
inactive: all other assays above

COC(=O)COc1ccc(Cl)cc1Cl
inactive: [3] | [10] | [4] | [5] | [6] | [11] | [7] | [20] | [14] | [17] | [18]

CCN(CC)CCOC(=O)C(C)(c1ccccc1)c1ccccc1
not listed: [2] | [3] | [12] | [13] | [15] | [16] | [17] | [18]
inactive: all other assays above

CC(C=O)Cc1ccc2c(c1)OCO2 (stereo not given)
not listed: [1] | [9] | [18]
inactive: all other assays above
